Experimental findings from PubChem BioAssay AID1347418 (Sanford-Burnham Center for Chemical Genomics, 2020) are described below.

“And” between values parts separate entries of the source, which are not always exact repeats. Identical values can stand only once. The campaign covered roughly 1,300 compounds. About 750 (58%) were called active. The list shows a part of the results. Values without a mark were called inactive.

This assay deals with Sulfhydryl oxidase 1 (Homo sapiens) (UniProt O00391). Description: inhibition of human sulfhydryl oxidase QSOX1 – biochemical, ROS-Glo H2O2 luminescence, HTS, primary screen (AID 1347418). To be noted: recombinant QSOX1, ROS-Glo H2O2 luminescence; at 12.5 µM; hits give high values; active = any value above zero.
Sulfhydryl oxidase 1 (Homo sapiens), sequence (O00391 whole entry, looked up): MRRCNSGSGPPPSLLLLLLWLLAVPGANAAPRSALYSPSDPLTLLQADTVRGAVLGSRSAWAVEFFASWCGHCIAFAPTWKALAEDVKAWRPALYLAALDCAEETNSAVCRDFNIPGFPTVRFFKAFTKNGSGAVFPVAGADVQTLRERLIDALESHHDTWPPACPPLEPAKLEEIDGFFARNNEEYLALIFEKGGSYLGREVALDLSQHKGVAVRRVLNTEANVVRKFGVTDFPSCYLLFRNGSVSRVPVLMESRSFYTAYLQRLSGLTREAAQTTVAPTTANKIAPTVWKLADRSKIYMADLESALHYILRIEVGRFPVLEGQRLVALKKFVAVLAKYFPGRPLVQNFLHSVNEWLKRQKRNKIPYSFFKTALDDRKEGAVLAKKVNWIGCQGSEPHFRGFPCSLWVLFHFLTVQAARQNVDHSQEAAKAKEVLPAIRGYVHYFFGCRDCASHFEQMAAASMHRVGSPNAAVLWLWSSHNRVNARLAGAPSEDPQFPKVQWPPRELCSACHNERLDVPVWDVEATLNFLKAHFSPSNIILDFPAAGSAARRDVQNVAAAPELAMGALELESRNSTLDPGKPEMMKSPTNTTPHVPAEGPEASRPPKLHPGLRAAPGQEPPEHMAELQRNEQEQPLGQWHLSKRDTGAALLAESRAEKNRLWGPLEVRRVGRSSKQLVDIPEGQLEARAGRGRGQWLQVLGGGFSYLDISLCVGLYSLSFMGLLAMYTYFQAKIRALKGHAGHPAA
Regarding `CCc1ccc2c(-c3cccc(Cl)c3)nc(=O)n(CC)c2n1`, the inhibition – broadly, the drop in the measured response relative to a control, in per cent – was -0.7%.

As for `NC1C=CC=C(C(=O)O)C1` (centres undefined), the inhibition was -2.2%.

On to `CN1CCN2c3ccccc3Cc3ccccc3C2C1` (centres undefined), for which the inhibition is -1.9%.

Regarding `COc1ccc(CCn2nnnc2C2(c3ccc(C)cc3)CC2)cc1`, the inhibition is 0.5% (active).

For `O=NN(CCCl)C(=O)NCCCl`, the inhibition is -3.4%.

For the compound `CC1CCN=C(N)S1` (centres undefined), the inhibition is -1.8%.

Consider `CCOC(=O)C1=C(C)NC(C)=C(C(=O)OC)C1c1cccc([N+](=O)[O-])c1` (centres undefined), for which the inhibition was 1% (active).

`O=C(NCCN1CCOCC1)c1ccc(Cl)cc1`: the inhibition was -3.4%.

For the compound `CNC[C@H](O)c1ccc(O)c(O)c1`, the inhibition was 8.4% (active).

For `CN(C)CCC(c1ccc(Cl)cc1)c1ccccn1` (centres undefined), the inhibition was 2.8% (active).

For `CCn1cc(C(=O)O)c(=O)c2cc3c(cc21)OCO3`, the inhibition is 2.6% (active).

Consider `Oc1cc2c(c(Cl)c1O)CCNCC2c1ccccc1` (centres undefined), for which the inhibition is 24.1% (active).

For `CCc1cccc(N(C)C(N)=Nc2cccc3ccccc23)c1`, the inhibition was 8.7% (active).

`COc1ccc2[nH]cc(CCNC(C)=O)c2c1`: the inhibition was 5.6% (active).

On to `CSc1ccccc1N1CCN(CCCCCC(=O)NC2CCCc3ccccc32)CC1` (centres undefined), for which the inhibition was -1.2%.

Consider `Brc1c(Br)c(Br)c2n[nH]nc2c1Br`, for which the inhibition is 1% (active).

`O=c1cc(O)cc(/C=C/c2ccc(O)c(O)c2)o1`: the inhibition was 30.2% (active).

With `O=C1NCC2(CCN(CCc3ccccc3)CC2)O1`, the inhibition is -1%.

As for `c1ccc(CN2CCC3(CCCc4ccccc43)CC2)cc1`, the inhibition was 3.6% (active).

On to `CC(C)NC[C@H](O)COc1cccc2ccccc12`, for which the inhibition is -2.1%.

In the case of `O=c1c(O)c(-c2ccc(O)cc2O)oc2cc(O)cc(O)c12`, the inhibition is 41.5% (active).

`O=c1c(-c2ccc(O)cc2)coc2cc(O)ccc12`: the inhibition is 7.6% (active).

Turning to `CCCCCCCCCCCCCCCC(=O)NCCO`, the inhibition was -1.3%.

Regarding `CCCCC/C=C\CC(O)/C=C/c1cccc(CC(O)CCCCO)n1` (centres undefined), the inhibition was -0.7%.

Regarding `O=C(c1ccc(Cl)cc1)N1CCN(c2ccc([N+](=O)[O-])c3ncccc23)CC1`, the inhibition is 1.5% (active).

On to `Cc1nc2sccn2c(=O)c1CCN1CCC(=C(c2ccccc2)c2ccc(F)cc2)CC1`, for which the inhibition was 1.2% (active).

For `O=C(c1cc(O)c(O)c([N+](=O)[O-])c1)c1ccccc1F`, the inhibition is 14.2% (active).

Consider `CNCCC(Oc1ccccc1C)c1ccccc1` (centres undefined), for which the inhibition was 0%.

Consider `CCOC(=O)C12CC1/C(=N/O)c1ccccc1O2` (centres undefined), for which the inhibition was 0.7% (active).

Consider `CC(C)Cc1ccc(C(C)C(=O)O)cc1` (centres undefined), for which the inhibition is 5.8% (active).

With `Clc1ccc2c(c1)C(N1CCNCC1)=Nc1ccccc1O2`, the inhibition is 2.5% (active).

For the compound `CCCn1c(=O)c(C)cn2nc(N)nc12`, the inhibition was 4.5% (active).

Consider `Nc1nc(N)c(N=O)c(OCC2CCCCC2)n1`, for which the inhibition is 20.8% (active).

In the case of `Cc1cccc(-c2[nH]c(C(C)(C)C)nc2-c2ccc3nccnc3c2)n1`, the inhibition was 6% (active).

Turning to `CC(=O)N[C@H]1[C@H]([C@H](O)[C@H](O)CO)OC(C(=O)O)=C[C@@H]1O`, the inhibition was 10.4% (active).

On to `NC(=O)c1ncn([C@@H]2O[C@H](CO)[C@@H](O)[C@H]2O)n1`, for which the inhibition was -3.1%.

For `CCN(CC)CCOC(=O)c1cc(Cl)c(N)cc1OC`, the inhibition is -5.7%.

Regarding `O=C1N=C([O-])CN1/N=C/C1=C[C+]=C(c2ccc([N+](=O)[O-])cc2)O1`, the inhibition is 3.6% (active).

On to `c1ccc2c(c1)CC(N1CCN(c3cccc4c3OCCO4)CC1)C2`, for which the inhibition was 4.5% (active).

On to `CC(C)(C)C(=O)Oc1ccc(S(=O)(=O)Nc2ccccc2C(=O)NCC(=O)O)cc1`, for which the inhibition is -1%.

As to `O=C(O)CCCCCCCC(=O)O`, the inhibition is -1.7%.

Take `N[C@@H](CS(=O)O)C(=O)O`: the inhibition is -2.6%.

Regarding `Cn1ccc2cc3c(cc21)CCN3C(=O)Nc1cccnc1`, the inhibition is -2.2%.

Consider `CCc1c(C(=O)NCCc2ccc(N3CCCCC3)cc2)[nH]c2ccc(Cl)cc12`, for which the inhibition is 1.2% (active).

Regarding `O=[N+]([O-])c1cccc2cn[nH]c12`, the inhibition is -7.7%.

Consider `CC(C)Cc1ccc([C@H](C)C(=O)O)cc1`, for which the inhibition is -0.6%.

`Cc1ccc(/C(=C\CN2CCCC2)c2ccccn2)cc1`: the inhibition is -2.5%.

On to `CC(C)NCC(O)c1ccc(O)c(O)c1` (centres undefined), for which the inhibition was 4.8% (active) and 11.3% (active).

For the compound `COc1ccc(CN(CCN(C)C)c2ccccn2)cc1`, the inhibition is 1.5% (active).

For `O=C(O)CN(CCN(CC(=O)O)CC(=O)O)CCN(CC(=O)O)CC(=O)O`, the inhibition was -5%.

As for `Nc1nc(OCc2ccccc2)c2[nH]cnc2n1`, the inhibition is 2% (active).

Take `Nc1nc2c(cnn2CCc2ccccc2)c2nc(-c3ccco3)nn12`: the inhibition was 1.8% (active).

With `CCCn1c(=O)c2c(ncn2C)n(CCC)c1=O`, the inhibition is 4.1% (active).

As for `COc1cccc(OC)c1OCCNCC1CSc2ccccc2O1` (centres undefined), the inhibition is -0.7%.

In the case of `CCOC(=O)Nc1ccc(NCc2ccc(F)cc2)nc1N`, the inhibition was 9.8% (active).

Turning to `CC(N)C1CCC(C(=O)Nc2ccncc2)CC1` (centres undefined), the inhibition is 4.4% (active).

As to `O=C(O)c1cccnc1C(=O)O`, the inhibition is -3%.

As to `O=C1CCC(N2C(=O)c3ccccc3C2=O)C(=O)N1` (centres undefined), the inhibition is -1.8%.

As for `COC(=O)C1=C(C)NC(C)=C(C(=O)OC)C1c1ccccc1[N+](=O)[O-]`, the inhibition is -1.1%.

For the compound `Cc1cccc(/C=C/c2ccccc2)n1`, the inhibition was 13.7% (active).

`c1ccc(C(NCc2cccnc2)(c2ccccc2)c2ccccc2)cc1`: the inhibition was -3.5%.

For `CC(C)c1ccc2c(c1)c(SC(C)(C)C)c(CC(C)(C)C(=O)O)n2Cc1ccc(Cl)cc1`, the inhibition was 8.9% (active).

In the case of `CCOC(=O)c1cnc2c(cnn2CC)c1NN=C(C)C`, the inhibition is 0.7% (active).

In the case of `CC(C)C(=O)c1c(C(C)C)nn2ccccc12`, the inhibition was -4.2%.

For the compound `CCCCCCCC/C=C\CCCCCCCC(=O)NCCc1ccc(O)c(O)c1`, the inhibition was -7.8%.

For `c1ccc(C(NCCNC(c2ccccc2)c2ccccc2)c2ccccc2)cc1`, the inhibition is 6% (active).

With `Clc1ccccc1C(c1ccccc1)(c1ccccc1)n1ccnc1`, the inhibition was 10.5% (active).

For `O=Nc1c(-c2c(O)[nH]c3cc(Br)ccc23)[nH]c2ccccc12`, the inhibition is 27.6% (active).

Take `O=C(O)CCc1ccc(NCc2cccc(Oc3ccccc3)c2)cc1`: the inhibition is 13.1% (active).

On to `CN1C(=O)CC[C@H]1c1cccnc1`, for which the inhibition is -4%.

In the case of `CCCCC#Cc1nc(NC)c2ncn([C@@H]3O[C@H](CO)C(O)[C@@H]3O)c2n1` (some centres undefined), the inhibition was -4.5%.

Regarding `Nc1ccc(-c2nc3ccc(-c4nc5ccc(N)cc5[nH]4)cc3[nH]2)cc1`, the inhibition is 44.6% (active).

Consider `O=C(CCNNC(=O)c1ccncc1)NCc1ccccc1`, for which the inhibition is 3.1% (active).

For the compound `CNC(=O)c1cc2c(cn1)[nH]c1ccccc12`, the inhibition is -3.2%.

In the case of `Cc1ccc(S(=O)(=O)/C=C/C#N)cc1`, the inhibition was 0.7% (active).

On to `CC1(C)NC(=O)N(c2ccc([N+](=O)[O-])c(C(F)(F)F)c2)C1=O`, for which the inhibition is -0.4%.

With `Cc1cc2c(cc1Cl)N(C(=O)Nc1ccc(Oc3cccnc3C)nc1)CC2`, the inhibition was 1.2% (active).

`CN(C)CC/C=C1\c2ccccc2COc2ccccc21`: the inhibition was -3.1%.

Regarding `CC1C(=O)N(C)C(=O)c2nc[nH]c21` (centres undefined), the inhibition is 0.5% (active).

For `O=C(c1ccc(OCCN2CCCCC2)cc1)c1c(-c2ccc(O)cc2)sc2cc(O)ccc12`, the inhibition was 20.1% (active).

On to `COc1ccccc1N1CCN(CCN(C(=O)c2ccc(I)cc2)c2ccccn2)CC1`, for which the inhibition is 11.2% (active).

On to `CN1CCc2ccccc2Cc2[nH]c3ccccc3c2CC1`, for which the inhibition was 6.3% (active).

Consider `NC/C=C\C(=O)O`, for which the inhibition is -0.4%.

On to `O=c1oc(Cl)c(Cl)c2ccccc12`, for which the inhibition was -1.8%.

Consider `CN1CCC2(CCN3CCc4c(oc5ccccc45)C3C2)N(C)C1=O` (centres undefined), for which the inhibition was -6.5%.

With `O=C(O)C1=CCCNC1`, the inhibition is -2.5%.

With `NC(=S)c1ccc[n+]([C@@H]2O[C@@H](COP(=O)([O-])OP(=O)(O)OC[C@H]3O[C@@H](n4cnc5c(N)ncnc54)C(OP(=O)(O)O)[C@H]3O)C(O)C2O)c1` (some centres undefined), the inhibition is 3.1% (active).

In the case of `C1COC(NC(C2CC2)C2CC2)=N1`, the inhibition is 0.6% (active).

Turning to `C[C@H](NC(CCc1ccccc1)C(=O)O)C(=O)N1CCC[C@H]1C(=O)O` (some centres undefined), the inhibition is -2.6%.

As for `C=CCn1c(=O)c2c(nc(-c3ccc(S(=O)(=O)O)cc3)n2C)n(C)c1=O`, the inhibition is -0.9%.

For the compound `CCC(=O)N1CCN(C(=O)c2ccccc2)CC1`, the inhibition was -5.7%.

Consider `NC(N)=NC(=O)c1nc(Cl)c(N)nc1N`, for which the inhibition was -2.5%.

In the case of `C[C@](N)(Cc1ccc(O)c(O)c1)C(=O)O`, the inhibition was 8.7% (active).

For the compound `CC(=O)N[C@H](C(=O)O)C(C)(C)SN=O`, the inhibition was -3.3%.

As to `N[C@H](C(=O)O)c1cc(O)cc(O)c1`, the inhibition is -6.1%.

Consider `CC(C)NCC(O)c1cc(O)cc(O)c1` (centres undefined), for which the inhibition was -2.6%.

For `NCC(O)C1CCCCCCC1` (centres undefined), the inhibition was 11.2% (active).

With `Oc1ccc(/C=C/c2cc(O)cc(O)c2)cc1`, the inhibition is 23.2% (active).

For the compound `CCCCCN(C)CCC(O)(P(=O)(O)O)P(=O)(O)O`, the inhibition was 0.6% (active).
